# NS1 function inh: qHTS Assay for Inhibitors of Influenza NS1 Protein Function | Potency, µM (series often up to 46.1 µM), inactives show at the top dose activity, positive = more growth | actives 0.4% (n = 270,000) | AID 2326, 2010; also: potency is read from the fitted curve at half-maximal effect; actives are rising curves; nearly all actives have a fitted effect of over 50% in size
#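 A cell-based growth assay was used: compounds that relieve NS1-induced slow growth of budding yeast raise OD600. Assay medium was yeast nitrogen base with ammonium sulphate and -URA supplement, pH 6.0, with 2% galactose.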
# Cycloheximide cs: Cycloheximide Counterscreen for Small Molecule Inhibitors of Shiga Toxin; max response, %; actives 12% (n = 300,000); cell reporter, cycloheximide protein synthesis inhibition counterscreen; in the data active = max response mostly above about 13%, no sharp cut-off; inactive = mostly below about 14%; also: read at 38.3 µM for the half of the compounds with a filed dose; 0% is about no effect
# SARS PLpro yeast: qHTS of Yeast-based Assay for SARS-CoV PLP. S. cerevisiae expressing SARS-CoV PLpro, growth rescue. Potency, µM (top dose mostly 32.9 µM), without a hit: at the highest dose activity, positive = growth rescue, actives largely listed as activators. actives 0.19% (n = 330,000). AID 485353, 2010; also: potency is read from the fitted curve at half-maximal effect; 0% is about no effect; nearly all actives have a fitted effect of over 55% in size
# Shiga toxin inh: A qHTS for Small Molecule Inhibitors of Shiga Toxin; actives 9.2% (n = 290,000); inhibition, % at 38.7 µM; Vero cells, Shiga toxin protein synthesis inhibition reporter; in the data active = inhibition mostly above about 28%, no sharp cut-off; inactive = mostly below about 43%; also: 0% is about no effect
# An asterisk follows results filed as active; i = inactive; ? = inconclusive; / = not tested or not shown; + = active, no number; [ ] = another dose, or the depositor's remark. Sampled rows, rich in hits. Any-hit rate of the full collection: about 12%. Unless noted, calls follow the shape of the full dose curve.
SMILES,NS1 function inh,Cycloheximide cs,SARS PLpro yeast,Shiga toxin inh
COc1ccc(C2/C(=C(/O)c3ccc(Br)cc3)C(=O)C(=O)N2C)cc1OC (configuration not stated),-1.4%,-1.1,10.2%,-7.3
CC12CCC(C(=O)NNC(=O)c3ccc(F)cc3)(OC1=O)C2(C)C (configuration not stated),-10.1%,1.0,1.1%,-21.8
CCOC(=O)c1cnc2c(N=Nc3ccccc3)c(N)nn2c1N,-5.4%,40.9*,2.5%,47.8
Cc1nc(-c2ccccn2)sc1C(=O)Nc1ccc(F)cc1F,4.7%,30.6*,2.9%,59.0*
CCOc1ccccc1Nc1nc(-c2sc(C)nc2C)cs1,6.3%,18.6*,3.1%,47.8*
O=C(Nc1ccc([N+](=O)[O-])cc1)N1CCCCC1,-2.9%,23.8,-1.0%,49.9
Cn1c(N)nc2ccccc2c1=O,1.2%,-2.5,0.8%,27.4
COCC(=O)N1CCCC(N(C)CCc2ccc(OC)c(OC)c2)C1 (configuration not stated),15.7%,18.0*,11.6%,/
Cc1nc(CNC(=O)c2cc(COc3c(F)cccc3F)on2)cs1,0.7%,12.4,-2.9%,39.1
C/C(=N/NC(=O)c1cccc(N2CCCC2=O)c1)c1ccncc1,0.2%,47.9*,-0.1%,55.1*
CCCCn1c(N)c(N(CCOC)C(=O)c2ccc(-n3c(C)ccc3C)cc2)c(=O)[nH]c1=O,/,/,-1.2%,/
c1ccc(-c2cc3n(c2)CCc2ccccc2-3)cc1,0.1%,14.9*,1.4%,49.2*
CCc1nnc(NC(=O)/C=C/c2cccs2)s1,0.8%,17.5*,0.2%,39.9
Cc1cccc(NC(=O)C(=O)NCC2CCCN2S(=O)(=O)c2cccs2)c1C (configuration not stated),/,/,-3.2%,/
COc1cc2c(cc1NC(=O)COC(=O)[C@@H](NS(=O)(=O)c1cccc(Cl)c1)C(C)C)oc1ccccc12,?,12.7*,5.4%,23.4
CCCCOc1ccc(-c2nnn(C(C)C(=O)OCC)n2)cc1 (configuration not stated),-15.1%,8.4,-15.0%,32.6
CCOC(=O)N1CCN(C(=O)COC(=O)C2CCN(S(=O)(=O)c3c(Cl)cccc3Cl)CC2)CC1,/,/,-0.5%,/
Clc1ccc(C2=NNC(=NCC3CCCO3)SC2)cc1 (configuration not stated),17.3%,60.5*,-8.5%,160.0*
COC(=O)c1ccc(Cn2cnc3c(cnn3-c3ccc(F)cc3)c2=O)o1,-7.5%,-5.7,4.1%,-16.3
CN(C)C(=S)SCCn1c(N)nc(N(C)C)nc1=O,-3.5%,1.1,-0.5%,8.1
O=C(NCc1ccccc1)c1cc(=O)c2ccccc2o1,0.5%,3.8,-0.6%,-7.2
O=C(OCc1nnc(-c2ccccc2)o1)c1cccnc1Cl,3.9%,19.0*,2.0%,25.9
C/C(=C\c1ccccc1)C(=O)Nc1nc2ccc([N+](=O)[O-])cc2s1,-3.7%,19.4*,-4.0%,-4.6
O=C(N/N=C1\CCCc2ccccc21)c1cccc([N+](=O)[O-])c1,-3.4%,10.4,0.1%,33.0
O=C(Nc1ccc2nc(-c3ccco3)c(-c3ccco3)nc2c1)N1CCCC1,/,30.1*,/,61.6*
SMILES,NS1 function inh,Cycloheximide cs,SARS PLpro yeast,Shiga toxin inh
C/C(=N/N=C(/N)SCc1ccccc1)C(C)(C)C,-0.9%,26.8*,0.8%,37.4
OCCOCCNc1ncnc2c1cnn2-c1ccccc1,6.2%,-2.4,7.9%,-12.5
NNC(=O)c1cccc(COc2ccccc2Br)c1,21.4%,81.4*,-7.9%,100.1*
O=C(Nc1cccc(NC(=O)c2ccco2)c1)c1cccc(Br)c1,-36.7%,20.5,-23.8%,85.8*
CCc1ccc(NC(=O)c2cc(C(C)C)on2)cc1,-57.9%,35.7*,-8.2%,65.4*
COc1ccc(OC)c(/C=C/C(=O)OCC(=O)N2CCN(S(=O)(=O)c3ccc(C)cc3C)CC2)c1,/,/,-3.2%,/
Cc1ccc(Cn2nc(C)c(NC(=O)c3noc4c3CCCCC4)c2C)cc1,-32.7%,1.8,-16.6%,1.8
CCOc1ccc(C(=O)N/N=C/c2cccc3cccnc23)cc1,-222.6%,34.6*,2.4%,69.7
Nc1nc(-c2ccccn2)nc(N)c1Cc1c(F)cccc1Cl,/,34.5*,?,42.7
O=C(NCCc1cccc(Cl)c1)c1cccc([N+](=O)[O-])c1,-3.0%,21.5*,-16.8%,16.4
COc1ccc(NC(c2ccccc2)P(=O)(Oc2ccccc2)Oc2ccccc2)cc1 (configuration not stated),-6.6%,10.6*,-3.1%,-2.6
CCC(Oc1ccc(F)cc1)C(=O)N1CCCCCCC1 (configuration not stated),19.0%,-1.6,-0.4%,-4.0
Cc1ccc(C(=O)NC(=S)Nc2cccc3nsnc23)cc1,-3.4%,-2.2,5.0%,-22.3
O=C1CCC(=O)N1CC(O)COc1ccccc1 (configuration not stated),3.2%,-3.0,0.8%,3.2
O=C(/C=C/c1ccc(F)cc1)N1CCN(c2ccccn2)CC1,-5.1%,15.2,8.5%,+
COc1ccc(CCNC(=O)c2nnn(-c3ccc4c(c3)OCCO4)c2N)cc1OC,-13.9%,70.0*,25.7%,151.1*

# Assay outcomes from PubChem BioAssay.
